Structures are written as SMILES. Inconclusive results are not listed. The source made the active and inactive calls. How the source made its calls, unless noted: active means hit-call score of the fitted dose curve at least 0.9, where 1 is the maximum; inactive means score below 0.9.

Test [1] is described as follows: ACEA_ER_80hr: ACEA Biosciences xCELLigence Real-Time Cell Analysis on Estrogen Receptor Agonism for Proliferation (AID 2282667; active means hit-call score of the fitted dose curve at least 0.9, where 1 is the maximum). The settings on record: T47D proliferation, impedance (xCELLigence), 80 h. The method in brief:
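Estrogen-driven proliferation is captured as electrode impedance in T47D cells 80 h after compound addition. Test articles ran at 8 concentrations, 1:4 dilutions from 100 uM final, in two replicate plates.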

The nature of test [2]: ATG_CRE_CIS: Attagene CIS-FACTORIAL HepG2 Assay for human cAMP Responsive Element (CRE) binding protein 3 (AID 2282926). The settings on record: HepG2 CRE cis-reporter, Attagene multiplexed mRNA; actives raise or lower the signal. The method in brief:
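Liver-derived HepG2, transfected with a CRE-containing reporter panel, exposed 24 h; transcript levels sized and quantified by capillary electrophoresis of labelled amplicons; signal changes either way referenced to vehicle.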

The target in test [3] is CCAAT/enhancer-binding protein beta (Homo sapiens) (UniProt P17676). Put plainly: ATG_C_EBP_CIS: Attagene CIS-FACTORIAL HepG2 Assay for human CCAAT/Enhancer Binding Protein (C/EBP) beta (AID 2282927). The settings on record: HepG2 Attagene cis-factorial transcription factor reporter; actives raise or lower the signal. The gist of the method:
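Following a 24 h incubation with test chemical, transfected HepG2 cells yielded RNA whose reporter transcripts were quantified by RT-PCR and fluorescent capillary electrophoresis, with DMSO serving as baseline for bidirectional fitting.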

Test [4] in a line: ATG_CMV_CIS: Attagene CIS-FACTORIAL HepG2 Assay for human CMV (Internal Marker) (AID 2282928).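 Further: endpoint acts as a background internal control marker rather than a target.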 The settings on record: HepG2 CMV promoter reporter, transcription factor profiling; actives raise or lower the signal. The method in brief: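 Bidirectional fits against DMSO are applied to reporter mRNA, read by RT-PCR with capillary electrophoresis, from HepG2 cells exposed 24 h. The endpoint serves as an internal CMV background marker within the cis-factorial reporter panel.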

A short description of test [5]: ATG_DR4_LXR_CIS: Attagene CIS-FACTORIAL HepG2 Assay for human Liver X Receptor (LXR), DR4 submotif (AID 2282929). The settings on record: HepG2 Attagene DR4 cis-reporter, mRNA transcription; actives raise or lower the signal. The method in brief:
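The endpoint is DR4-element-driven reporter transcripts after 24 h chemical exposure of transfected HepG2 cells. These were measured via RT-PCR and capillary electrophoresis, and gain or loss of signal was fitted relative to DMSO controls.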

Test [6] addresses Aryl hydrocarbon receptor (Homo sapiens) (UniProt P35869). Put plainly: ATG_Ahr_CIS: Attagene CIS-FACTORIAL HepG2 Assay for human Aryl Hydrocarbon Receptor (Ahr) (AID 2282930). The settings on record: HepG2 AhR cis-factorial reporter transcription; actives raise or lower the signal. The gist of the method: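 Values derive from bidirectional fitting against DMSO negative control. Underlying signal: cis-element reporter mRNA in transiently transfected HepG2, harvested 24 h post-dose and measured by RT-PCR plus capillary electrophoresis.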

The nature of test [7]: ATG_AP_1_CIS: Attagene CIS-FACTORIAL HepG2 Assay for human Activator Protein 1 (AP-1) (AID 2282931). The settings on record: HepG2 Attagene cis-factorial AP-1 reporter mRNA; actives raise or lower the signal. The method in brief:
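Readout is reporter transcript level from endogenous transcription factor activity, quantified by RT-PCR with fluorescent primer extension and capillary electrophoresis. Transiently transfected HepG2 cells, 24 h exposure. Curves fitted both directions versus DMSO.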

Test [8] in a line: ATG_AP_2_CIS: Attagene CIS-FACTORIAL HepG2 Assay for human Activator Protein 2 (AP-2) (AID 2282932). The settings on record: HepG2 AP-2 cis-reporter, Attagene transcription factor profiling; actives raise or lower the signal. The method in brief:
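Assay in transfected HepG2 with promoter-regulated reporters, 24 h incubation after dosing. Signal is reporter mRNA fluorescence (RT-PCR, capillary electrophoresis), analysed for both increases and decreases relative to DMSO controls.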

Test [9] is described as follows: ATG_BRE_CIS: Attagene CIS-FACTORIAL HepG2 Assay for human Bone Morphogenetic Protein (BMP) Response Element (BRE) (AID 2282933). The settings on record: HepG2 BMP response element reporter, Attagene transcription factor profiling; actives raise or lower the signal. The gist of the method: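 Read-out: reporter mRNA induction quantified by RT-PCR and capillary electrophoresis after 24 h chemical exposure of transfected HepG2 cells. Endogenous factor activity on the BMP response element; gain or loss fitted against DMSO baseline.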

For test [10], the target named is Retinoic acid receptor alpha (Homo sapiens) (UniProt P10276). The test is described as follows: ATG_DR5_RAR_CIS: Attagene CIS-FACTORIAL HepG2 Assay for human Retinoic Acid Receptor Alpha (RARE), DR5 submotif (AID 2282934).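 On AC50: reporter responds to endogenous RAR alpha beta and gamma in HepG2 not RARA alone.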 The settings on record: HepG2 Attagene cis-factorial RARE DR5 reporter, mRNA; actives raise or lower the signal. The method in brief: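 Endpoint fitted in both directions relative to DMSO as negative control. It reflects DR5 cis-element reporter mRNA induction in transiently transfected HepG2 cells, measured 24 h after dosing through RT-PCR and fluorescent capillary electrophoresis.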
Chain of Retinoic acid receptor alpha (Homo sapiens) (P10276 whole entry, looked up): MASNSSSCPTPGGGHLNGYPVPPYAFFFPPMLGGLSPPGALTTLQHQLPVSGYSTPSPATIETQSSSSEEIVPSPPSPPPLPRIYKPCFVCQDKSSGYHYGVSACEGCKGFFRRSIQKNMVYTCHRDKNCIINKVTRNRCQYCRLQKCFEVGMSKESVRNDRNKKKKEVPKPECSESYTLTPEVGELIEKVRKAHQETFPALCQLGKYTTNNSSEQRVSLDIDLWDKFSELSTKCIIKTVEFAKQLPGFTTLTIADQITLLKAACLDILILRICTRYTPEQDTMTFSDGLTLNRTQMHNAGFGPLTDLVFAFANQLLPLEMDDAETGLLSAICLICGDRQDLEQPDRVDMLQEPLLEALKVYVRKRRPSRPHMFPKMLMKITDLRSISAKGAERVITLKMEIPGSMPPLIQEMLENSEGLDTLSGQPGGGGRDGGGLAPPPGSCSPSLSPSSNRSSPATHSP

Chain of CCAAT/enhancer-binding protein beta (Homo sapiens) (P17676 whole entry, looked up): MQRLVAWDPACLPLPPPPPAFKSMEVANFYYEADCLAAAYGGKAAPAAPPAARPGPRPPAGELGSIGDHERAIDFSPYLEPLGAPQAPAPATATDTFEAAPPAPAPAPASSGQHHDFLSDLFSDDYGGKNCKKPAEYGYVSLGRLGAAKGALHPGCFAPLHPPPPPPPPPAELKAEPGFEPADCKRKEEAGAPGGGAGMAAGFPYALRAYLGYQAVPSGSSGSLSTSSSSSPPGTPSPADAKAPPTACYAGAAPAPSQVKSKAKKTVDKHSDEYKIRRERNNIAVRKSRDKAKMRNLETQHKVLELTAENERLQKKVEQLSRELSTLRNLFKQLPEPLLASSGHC
Chain of Aryl hydrocarbon receptor (Homo sapiens) (P35869 whole entry, looked up): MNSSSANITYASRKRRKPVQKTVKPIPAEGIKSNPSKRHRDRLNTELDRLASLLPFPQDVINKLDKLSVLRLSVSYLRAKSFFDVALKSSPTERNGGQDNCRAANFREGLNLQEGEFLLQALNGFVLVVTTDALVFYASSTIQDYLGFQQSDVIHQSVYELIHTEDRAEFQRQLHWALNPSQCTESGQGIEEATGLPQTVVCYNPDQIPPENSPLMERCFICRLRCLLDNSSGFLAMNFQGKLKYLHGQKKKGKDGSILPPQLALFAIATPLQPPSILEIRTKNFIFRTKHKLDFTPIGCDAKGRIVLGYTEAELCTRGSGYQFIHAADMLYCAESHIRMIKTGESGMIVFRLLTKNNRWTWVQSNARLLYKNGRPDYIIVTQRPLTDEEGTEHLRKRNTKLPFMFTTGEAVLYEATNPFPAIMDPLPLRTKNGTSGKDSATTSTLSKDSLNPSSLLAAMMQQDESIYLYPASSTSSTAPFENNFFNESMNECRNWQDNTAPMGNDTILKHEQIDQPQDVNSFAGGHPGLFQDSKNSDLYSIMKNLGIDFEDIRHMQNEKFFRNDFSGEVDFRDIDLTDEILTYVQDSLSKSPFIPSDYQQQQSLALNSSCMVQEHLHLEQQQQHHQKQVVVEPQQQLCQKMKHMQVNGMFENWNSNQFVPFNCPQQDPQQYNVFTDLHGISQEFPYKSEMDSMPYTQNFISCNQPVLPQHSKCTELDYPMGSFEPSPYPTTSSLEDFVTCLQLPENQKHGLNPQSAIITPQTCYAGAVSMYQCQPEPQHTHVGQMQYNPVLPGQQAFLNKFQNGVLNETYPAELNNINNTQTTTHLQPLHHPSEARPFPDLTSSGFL

In general, AC50 refers to the concentration at which the activity in the assay is half-maximal. For the compound `c1ccc2cnccc2c1`, the call in [1], in test [2], in test [3], in [4], in test [5] and in test [7] was inactive. The call in test [8], in test [9] and in [10] was inactive. In test [6], the concentration at half-maximal activity (AC50) is 61.1 µM (active).
Turning to `COC(=O)c1ccccc1C`, the compound was classed as inactive in test [1], in test [2], in [3], in test [4], in [5] and in [6]. Besides, the result in test [7], in test [8] and in test [9] was inactive.
Take `CC1=CCC(C(C)C)C=C1` (stereo unspecified): the result in test [1], in test [2], in [3], in test [4], in [5] and in test [6] was inactive. Also, the outcome in test [7], in test [8] and in test [9] was inactive.
With `CCCCCCCCCC[N+](C)(CCCCCCCCCC)CCC[Si](OC)(OC)OC`, the call in test [1], in [4], in test [5], in [6], in test [7] and in test [9] was inactive. Further, the AC50 in [2] was 17.5 µM (active); in test [3], 18.2 µM (active); in test [8], 15.3 µM (active); in [10], 16.9 µM (active).
For `CCC1(C)C(=O)N(Cl)C(=O)N1Cl` (stereo unspecified), the call in [1], in test [4], in test [5], in test [6], in [8] and in test [9] was inactive. Besides, the outcome in [10] was inactive. For the same compound, the AC50 was 27.6 µM (active) in test [2], 38.9 µM (active) in test [3] and 67.4 µM (active) in [7].
For the compound `OCCCc1ccccc1`, the call in test [1], in [2], in test [3], in test [4], in test [5] and in test [6] was inactive. The outcome in test [7], in test [8] and in [9] was inactive.
As for `Nc1ccc(Cl)c(N)c1`, the result in [1], in test [2], in [3], in [4], in test [5] and in test [7] was inactive. Moreover, the compound was called inactive in test [8], in test [9] and in test [10]. In addition, the AC50 in [6] was 6.09 µM (active).
On to `CC/C=C\C/C=C\C/C=C\CCCCCCCC(=O)OC`, for which the outcome in [1], in test [2], in [3] and in [4] was inactive. Moreover, the AC50 is 71.1 µM (active) in test [5]; 47.6 µM (active) in test [6]; 70.6 µM (active) in test [7]; 100 µM (active) in test [8]; 167 µM (active) in test [9].
As for `C=CC(=O)OCCCCCCCCCC`, the outcome in test [1], in [2], in test [3], in test [4], in test [5] and in test [6] was inactive. In addition, the compound was called inactive in test [7], in test [8] and in [9]. In addition, in [10], the AC50 was 46 µM (active).
Turning to `CC(C)(CO)C(O)C(=O)NCCCO` (stereo unspecified), the compound was called inactive in test [1], in [2], in test [3], in test [4], in [5] and in test [6]. Further, the outcome in test [7], in [8], in test [9] and in test [10] was inactive.
As to `CC(CC=O)CC(C)(C)C` (stereo unspecified), the result in test [1], in [2], in test [3], in [4], in test [5] and in [6] was inactive. In addition, the outcome in test [7], in test [8], in [9] and in test [10] was inactive.
`C=C(C)C(=O)OCCOC(=O)C(=C)C`: the outcome in [1], in [2], in [3], in [4], in [5] and in [6] was inactive. For the same compound, the outcome in test [7], in test [8], in [9] and in [10] was inactive.
As to `CCCCCCCCCCCCCCCCCCOS(=O)(=O)O`, the AC50 in test [1] was 10.5 µM (active); in [4], 11.1 µM (active); in test [7], 20.3 µM (active); in test [8] it was 57.3 µM (active). Besides, the outcome in [2], in [3], in [5], in test [6], in test [9] and in test [10] was inactive.
For `c1ccc2c(c1)[nH]c1ccccc12`, the outcome in test [1], in [2], in [3], in test [4], in [5] and in test [7] was inactive. Moreover, the compound was classed as inactive in test [8], in [9] and in test [10]. Besides, the AC50 in [6] was 18 µM (active).
`CCC(=O)C1CC(C(C)C)CC=C1C` (stereo unspecified): the result in test [1], in test [2], in test [3], in test [4], in [5] and in test [6] was inactive. Besides, the compound was classed as inactive in test [7], in [8] and in test [9].
Regarding `CC(=O)CCC=C(C)C`, the compound was called inactive in [1], in test [2], in test [3], in test [4], in test [5] and in test [6]. Moreover, the call in test [7], in test [8], in [9] and in test [10] was inactive.
In the case of `CC1=C(O)C(=O)C(C)O1` (stereo unspecified), the call in test [1], in test [2], in [3], in test [4], in test [5] and in test [6] was inactive. Moreover, the outcome in test [7], in [8], in test [9] and in [10] was inactive.
For `C=CC(C)(CCC=C(C)C)OC(=O)C=Cc1ccccc1` (stereo unspecified), the outcome in [1], in [2], in test [3], in test [6], in [8] and in test [9] was inactive. Further, the figures for the AC50 in test [4], in test [5] and in test [7] were 84.2 µM (active), 27.1 µM (active) and 100 µM (active), respectively.
In the case of `Cc1cc(C)n(CO)n1`, the compound was called inactive in test [1], in test [2], in test [3], in test [4], in test [5] and in [6]. In addition, the call in test [7], in test [8] and in test [9] was inactive.
For the compound `C=Cc1cccc(C)c1`, the compound was called inactive in test [1], in [2], in test [3], in test [4], in test [5] and in test [6]. Moreover, the compound was classed as inactive in [8] and in [9]. Besides, the AC50 in test [7] was 31.9 µM (active).
On to `CC(=O)OC1CCCCC1C(C)(C)C` (stereo unspecified), for which the compound was called inactive in [1], in test [2], in test [3], in test [4], in test [5] and in test [6]. In addition, the compound was called inactive in test [7], in test [8] and in test [9].
Regarding `CC1(C)CC(O)CC(C)(C)N1[O]`, the call in test [1], in [2], in test [3], in test [5], in test [6] and in [8] was inactive. Besides, the result in [9] was inactive. Moreover, the AC50 in test [4] is 26.2 µM (active); in test [7] it was 26.6 µM (active).
Take `CC(=O)/C=C/C1C(C)=CCCC1(C)C` (stereo unspecified): the compound was classed as inactive in test [1], in [2], in [3], in [4], in [5] and in test [6]. Besides, the compound was called inactive in test [7], in test [8] and in test [9].
As to `CCOC(=O)c1ccc(C)cc1`, the compound was classed as inactive in test [1], in test [2], in test [3], in [4], in test [5] and in test [6]. Further, the call in test [7], in [8] and in [9] was inactive.
For `CCCCC(=O)O`, the outcome in test [1], in test [2], in test [3], in [4], in test [5] and in test [6] was inactive. The compound was classed as inactive in test [7], in test [8] and in test [9].
For `CCCCCC[C@@H](O)C/C=C\CCCCCCCC(=O)OCC(O)CO` (stereo partly specified), the result in [1], in test [2], in test [3], in test [6] and in test [9] was inactive. The AC50 in test [4] is 131 µM (active); in [5], 163 µM (active); in test [7] it was 75.7 µM (active); in test [8], 158 µM (active).

The values above are taken from PubChem BioAssay (EPA / NIEHS).
